Results filed as inconclusive are left out. Activity calls are given as the source filed them. Unless noted, the call rests on the fitted dose curve.
Experiments:
[1] = qHTS for Inhibitors of the Functional Ribonucleoprotein Complex (vRNP) of Lassa (LASV) Arenavirus: LASV Primary Screen - GLuc reporter signal (AID 1347082; calls by dose curve; tested in HEK293 reporter line; further: nearly all actives have a fitted effect of over 60% in size; further: potency means the concentration at half of the fitted maximal effect; on activity change, negative = inhibition: on the % scale 0 is the no-effect control and ±100 the full control effect)
[2] = qHTS for Inhibitors of the Functional Ribonucleoprotein Complex (vRNP) of Lassa (LASV) Arenavirus: Viability assay - alamar blue signal for LASV Primary Screen (AID 1347083; calls by dose curve; tested in HEK293 reporter line; further: nearly all actives have a fitted effect of over 80% in size; further: potency means the concentration at half of the fitted maximal effect)
[3] = qHTS for Inhibitors of the Functional Ribonucleoprotein Complex (vRNP) of Lymphocytic Choriomeningitis Arenaviruses (LCMV): Viability assay - alamar blue signal for LCMV Primary Screen (AID 1347085; calls by dose curve; tested in HEK293 reporter line; further: nearly all actives have a fitted effect of over 80% in size; further: potency means the concentration at half of the fitted maximal effect)
[4] = molecular target: Nucleoprotein (Lymphocytic choriomeningitis virus (strain Armstrong)) (UniProt P09992); assay: qHTS for Inhibitors of the Functional Ribonucleoprotein Complex (vRNP) of Lymphocytic Choriomeningitis Arenaviruses (LCMV): LCMV Primary Screen - GLuc reporter signal (AID 1347086); further: nearly all actives have a fitted effect of over 70% in size; further: potency means the concentration at half of the fitted maximal effect; on activity change, negative = inhibition: on the % scale 0 is the no-effect control and ±100 the full control effect
Sequence of Nucleoprotein (Lymphocytic choriomeningitis virus (strain Armstrong)) (P09992 whole entry, looked up): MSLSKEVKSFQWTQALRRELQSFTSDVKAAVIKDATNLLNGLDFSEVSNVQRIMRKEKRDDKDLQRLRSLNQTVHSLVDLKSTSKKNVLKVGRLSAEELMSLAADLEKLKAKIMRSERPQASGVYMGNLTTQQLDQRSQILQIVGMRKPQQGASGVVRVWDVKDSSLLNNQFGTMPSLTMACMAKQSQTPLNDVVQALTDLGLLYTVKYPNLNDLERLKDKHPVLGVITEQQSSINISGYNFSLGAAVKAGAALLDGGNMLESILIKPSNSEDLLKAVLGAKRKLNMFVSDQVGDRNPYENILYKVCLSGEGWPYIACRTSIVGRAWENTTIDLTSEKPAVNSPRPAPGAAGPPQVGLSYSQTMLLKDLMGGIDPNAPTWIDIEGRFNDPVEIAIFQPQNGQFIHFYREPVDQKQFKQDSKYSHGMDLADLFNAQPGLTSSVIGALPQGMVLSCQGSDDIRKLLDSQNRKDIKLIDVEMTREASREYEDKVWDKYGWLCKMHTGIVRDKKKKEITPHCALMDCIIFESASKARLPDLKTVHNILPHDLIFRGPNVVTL

CRL-7250 = normal cell line; assay: qHTS assay to identify novel small-molecules to repurpose for Merkel cell carcinoma treatment (AID 1296009; active means well fitted curve in the direction sought with a large enough effect; an effect the other way counts as inactive or inconclusive; further: nearly all actives have a fitted effect of over 60% in size); conditions: MCC and control cell lines, CellTiter-Glo viability, 72 h; series mostly up to 92 µM
In short: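 qHTS format: cells treated with library compounds in DMSO across 8 (NPC) or 11 (MIPE) concentrations. Readout after 72 hr at 37 degree celsius was CellTiter-Glo luminescence.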

[5] = Primary qHTS for inhibitors of SARS-S pseudo-typed particle cell entry (AID 1479145); further: nearly all actives have a fitted effect of over 45% in size; on activity change, negative = inhibition: on the % scale 0 is the no-effect control and ±100 the full control effect
[6] = Primary qHTS for Huh7 cytotoxicity: counterscreen for inhibitors of MERS-S pseudotyped particle cell entry (AID 1479147); conditions: outcome: dose series up to 57.1 µM unless noted; on activity change, negative = cytotoxicity: on the % scale 0 is the no-effect control and ±100 the full control effect
[7] = Primary qHTS for inhibitors of MERS-S pseudo-typed particle cell entry (AID 1479149); further: nearly all actives have a fitted effect of over 60% in size
[8] = Primary qHTS for Vero E6 cytotoxicity: counterscreen for inhibitors of SARS-S pseudo-typed particle cell entry (AID 1479150); conditions: outcome: dose series up to 57.1 µM unless noted
[9] = Cytotoxicity counterscreen for inhibitors of SARS-CoV-2 cell entry (AID 1645845); further: nearly all actives have a fitted effect of over 50% in size; further: potency means the concentration at half of the fitted maximal effect
In short: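 Expi293F/hACE2 cells seeded overnight; cpd pin-transferred in DMSO, 1 h preincubation, + media, 48 h 37 C 5% CO2; ATPLite 1step luminescence; normalized to cells and no cells.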

[10] = qHTS Assay for Lipid Storage Modulators (AID 1519); conditions: Drosophila S3 cells, BODIPY lipid droplet/cell ratio, laser cytometry, cells loaded with oleic acid
In short: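 Cells seeded at 5,000 per well were treated with compounds over a concentration series and loaded with oleic acid (400 uM, as added). Lipid droplet fluorescence (488 nm excitation, 500-530 nm channel) was read by laser-scanning cytometry and normalized to 20 uM Triacsin C.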

[11] = qHTS profiling of the MIPE4 collection as inhibitors of Plasmodium falciparum (3D7) proliferation (AID 743344; call rule not given here;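 further: scaled between DMSO vehicle wells and 0.29 µM artemisinin as full inhibition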); conditions: P. falciparum 3D7 in erythrocytes, SYBR Green DNA fluorescence, 72 h; at 28.5 µM (top of the series) unless noted
In short: (§1)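 Erythrocytes infected with P. falciparum (0.3% parasitemia, 2.5% hematocrit) incubated with compounds 72 h at 37 C, 5% CO2. Lysis with saponin/Triton buffer containing SYBR Green I, overnight at room temperature in the dark; DNA fluorescence (485/535 nm) normalised to 0.29 uM artemisinin and DMSO.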

[12] = qHTS profiling of the MIPE4 collection as inhibitors of Plasmodium falciparum (DD2) proliferation (AID 743345; call rule not given here); conditions: P. falciparum Dd2 in erythrocytes, SYBR Green DNA, 72 h; at 28.5 µM (top of the series) unless noted
In short: as §1

[13] = Primary qHTS to identify inhibitors of SARS-CoV-2 cell entry (AID 1645846); conditions: activity change, negative = inhibition: at 57.1 µM (top of the series) unless noted; further: nearly all actives have a fitted effect of over 45% in size; further: potency means the concentration at half of the fitted maximal effect
In short: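 Inhibition of spike-mediated entry was scored in human ACE2-transfected Expi293F cells. Particles were MLV-pseudotyped with Wuhan-Hu-1 S carrying a 19-aa C-terminal deletion; signal was luciferase after two days, scaled between spike PP and fusion-protein-free PP.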

[14] = Confirmatory qHTS for VERO E6 Cytotoxicity Assay: Counterscreen for SARS-CoV-2 CPE Assay (AID 1508605); further: on the % scale 0 is the no-effect control and ±100 the full control effect; nearly all actives have a fitted effect of over 60% in size
[15] = Confirmatory qHTS for activators (rescue) of SARS-CoV-2 Cytopathic Effect (CPE) (AID 1508606); further: nearly all actives have a fitted effect of over 70% in size; further: potency means the concentration at half of the fitted maximal effect
[16] = Inducers of the Endoplasmic Reticulum Stress Response (ERSR) in human glioma: Validation (AID 504836; active means well fitted curve in the direction sought with a large enough effect; an effect the other way counts as inactive or inconclusive; further: 0% is about no effect)
In short: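 Stably transfected U87-MG human glioma cells carrying a GRP78-based luminescent sensor were seeded at 1000 cells/well, pin-dosed with compounds and incubated 16 h. Luciferase reagent was then added, and end-point luminescence was read after 10 min at room temperature.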

COc1c(O)cc2c(c1O)[C@@H]1O[C@H](CO)[C@@H](O)[C@H](O)[C@H]1OC2=O
inactive: Potency [1] | Potency [2] | Potency [3] | Potency [4] | Potency (CRL-7250)

CC[C@H](C)[C@H](NC(=O)[C@H](Cc1ccc(O)cc1)NC(=O)[C@@H](N)C(C)C)C(=O)N[C@@H](Cc1cnc[nH]1)C(=O)N1CCC[C@H]1C(=O)N[C@@H](Cc1ccccc1)C(=O)O
inactive: outcome (CRL-7250) inactive [at 4.96 µM]

CCNC(=O)Nc1ccc2ncc(Nc3ccc(C)cc3)nc2n1
active: Potency [2] 2.17 µM
inactive: Potency [1] | Potency (CRL-7250)

C[C@@H]1CCO[C@H]2Cn3cc(C(=O)NCc4ccc(F)cc4F)c(=O)c(O)c3C(=O)N12
inactive: Potency [1] | Potency [2] | Potency [3] | Potency [4] | Potency [5] | outcome [6] | Potency [7] | outcome [8] | Potency [9] | Potency (CRL-7250)

Cc1ccc(C2=Nc3ccc(Cl)cc3OC2)cc1
inactive: Potency [1] | Potency [2] | Potency [3] | Potency [4] | Potency [9] | Potency (CRL-7250)

C[N+]1(C)[C@@H]2C[C@@H](OC(=O)C(O)(c3cccs3)c3cccs3)C[C@H]1[C@@H]1O[C@@H]12
inactive: Potency [1] | Potency [2] | Potency [3] | Potency [4] | Potency (CRL-7250)

CN(C1CCc2c(c3ccccc3n2CC(=O)O)C1)S(=O)(=O)c1ccc(F)cc1 (configuration not stated)
inactive: Potency [1] | Potency [2] | Potency [3] | Potency [4] | Potency (CRL-7250)

CN(C)CC(=O)N1CCC(c2ccc(NC(=O)c3ncc(C#N)[nH]3)c(C3=CCCCC3)c2)CC1
inactive: Potency [1] | Potency [2] | Potency [3] | Potency [4] | Potency [9] | Potency (CRL-7250)

CN(C)CCC=C1c2ccccc2COc2ccc(CC(=O)O)cc21
inactive: Potency [1] | Potency [2] | Potency [3] | Potency [4] | Potency (CRL-7250)

COC(=O)[C@@H]1[C@H]2C[C@@H]3c4[nH]c5ccccc5c4CCN3C[C@@H]2CC[C@@H]1O
inactive: Potency [1] | Potency [2] | Potency [3] | Potency [4] | Potency (CRL-7250)

CN(C)c1nc(Cc2ccc(NC(=O)c3ccc(C(F)(F)F)cc3)cc2)nc(N(C)C)c1CC(=O)O
inactive: Potency [1] | Potency [2] | Potency [3] | Potency [4] | Potency (CRL-7250)

CC1C(=O)OC2C(O)C34C5CC(C(C)(C)C)C36C(OC(=O)C6O)OC4(C(=O)O5)C12O (configuration not stated)
inactive: Potency [1] | Potency [2] | Potency [3] | Potency [4] | Potency (CRL-7250)

CN1[C@H]2CC(OC(=O)[C@@H](CO)c3ccccc3)C[C@H]1[C@H]1O[C@H]12 (some centres not stated)
10.6%: max response ([10]; measured here: lipid channel max response)
inactive: activity change, negative = inhibition ([10]; at 25.7 µM (top of the series)) -0.085% | Potency [1] | Potency [2] | Potency [3] | Potency [4] | Potency (CRL-7250)
9.59%: max response ([10]; measured here: cell count channel max response)
96.6%: parasite growth, % of DMSO control [11]
107%: parasite growth remaining, % of DMSO control (lower = more inhibition) [12]

COC1=C(OC)C(=O)C(CC=C(C)CCC=C(C)CCC=C(C)CCC=C(C)CCC=C(C)CCC=C(C)CCC=C(C)CCC=C(C)CCC=C(C)CCC=C(C)C)=C(C)C1=O
inactive: Potency [1] | Potency [2] | Potency [3] | Potency [4] | outcome [5] inactive [at 5.34 µM] | outcome [6] inactive [at 5.34 µM] | outcome [7] inactive [at 5.34 µM] | outcome [8] inactive [at 5.34 µM] | outcome [9] inactive [at 5.25 µM] | outcome [13] inactive [at 5.25 µM] | Potency (CRL-7250)

Cc1cnc(Nc2cccc(CN3CCOCC3)c2)nc1Nc1cccc(S(=O)(=O)NC(C)(C)C)c1
inactive: Potency [1] | Potency [2] | Potency [3] | Potency [4] | Potency [9] | Potency (CRL-7250)

CC(=O)O[C@]1(C(C)=O)CC[C@H]2[C@@H]3C=C(C)C4=CC(=O)CC[C@]4(C)[C@@H]3CC[C@@]21C
inactive: Potency [1] | Potency [2] | Potency [3] | Potency [4] | Potency (CRL-7250)

O=C(CCN1CCN(C(=O)OCc2cc(Cl)cc(Cl)c2)CC1)c1ccc2[nH]c(=O)oc2c1
inactive: Potency [1] | Potency [2] | Potency [3] | Potency [4] | Potency [9] | Potency (CRL-7250)
-26.2%: activity change, negative = inhibition [13]

CCCCCCCCCCCCCCCCCCCCCCO
inactive: Potency [1] | Potency [2] | Potency [3] | Potency [4] | outcome [5] inactive [at 0.573 µM] | outcome [6] inactive [at 0.573 µM] | outcome [7] inactive [at 0.573 µM] | activity change, negative = cytotoxicity [8] 2.8% [at 0.573 µM] | Potency [9] | outcome [13] inactive [at 0.702 µM] | Potency (CRL-7250)
-17.8% [at 27.1 µM]: activity change, negative = inhibition [13]

CCOC(=O)c1c(CSc2ccccc2)n(C)c2cc(Br)c(O)c(CN(C)C)c12
active: Potency [15] 11.2 µM
inactive: Potency [1] | Potency [2] | Potency [3] | Potency [4] | Potency [14] | Potency (CRL-7250)

CON=C(C(=O)N[C@@H]1C(=O)N2C(C(=O)OCOC(=O)C(C)(C)C)=C(C=Cc3scnc3C)CS[C@H]12)c1csc(N)n1
inactive: Potency [1] | Potency [2] | Potency [3] | Potency [4] | Potency (CRL-7250)

OC(CCN1CCCCC1)(c1ccccc1)C1CCCCC1 (configuration not stated)
inactive: outcome [16] | Potency [1] | Potency [2] | Potency [3] | Potency [4] | outcome [6] | outcome [8] | Potency [9] | Potency (CRL-7250)

O=C(CN1C(=O)C2(CCCC2)NC[C@H]1c1cc(F)cc(F)c1)Nc1ccc2c(c1)C[C@@]1(C2)C(=O)Nc2ncccc21
inactive: Potency [1] | Potency [2] | Potency [3] | Potency [4] | Potency [9] | Potency (CRL-7250)

CN1C(C(=O)Nc2ccccn2)=C(O)c2sc(Cl)cc2S1(=O)=O
active: Potency [1] 24.3 µM | Potency [2] 15.3 µM | Potency [3] 24.3 µM | Potency [4] 15.3 µM
2.28%: activity change, negative = inhibition [13]
inactive: Potency [5] | outcome [6] | Potency [7] | outcome [8] | Potency [9] | Potency (CRL-7250)

CNC[C@@H](O)[C@@H](O)[C@H](O)[C@H](O)CO
inactive: Potency [1] | Potency [2] | Potency [3] | Potency [4] | Potency (CRL-7250)

CCc1nc(-c2cccc(C)c2)c(-c2ccnc(NC(=O)c3ccccc3)c2)s1
inactive: Potency [1] | Potency [2] | Potency [3] | Potency [4] | Potency [15] | Potency (CRL-7250)
active: Potency [13] 25.1 µM

CC(=O)C1=C(O)C=C2Oc3c(C(C)=O)c(O)c(C)c(O)c3C2(C)C1=O (configuration not stated)
inactive: Potency [1] | Potency [2] | Potency [3] | Potency [4] | Potency (CRL-7250)

Cc1ccc(Nc2cc(-c3cccc(N4C(=O)c5ccccc5C4=O)c3)ncn2)cc1NS(C)(=O)=O
active: Potency [9] 31.6 µM
inactive: Potency [1] | Potency [2] | Potency [3] | Potency [4] | Potency (CRL-7250)

N#Cc1ccc(Oc2ccc3c(c2)COB3O)cc1
inactive: Potency [1] | Potency [2] | Potency [3] | Potency [4] | outcome [6] | Potency [7] | Potency [9] | Potency [13] | Potency (CRL-7250)
-3.74%: activity change, negative = inhibition [13]

O=C(O)CCC=CCC[C@@H]1[C@H](N2CCCCC2)[C@@H](O)C[C@@H]1OCc1ccc(-c2ccccc2)cc1
inactive: Potency [1] | Potency [2] | Potency [3] | Potency [4] | outcome [6] | Potency [7] | outcome [8] | Potency [9] | Potency (CRL-7250)
